Env fusion inh – inhibitors of HIV Env-mediated cell fusion; inhibition, % at 12.3 µM; hit rate 1.1% among 360,000; HeLa-JRFL Env/CEM21 cell fusion, luciferase;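 active means mean replicate inhibition score of at least 50 and every replicate individually at or above 50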
ALR H2O2 inh – blocks human ALR sulfhydryl oxidase activity; P55789; purified ALR, DTT oxidation, H2O2 HRP-luminol luminescence; inhibition, % (test concentration not listed); hit rate 3.8% among 290,000;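 active means mean replicate inhibition above about 79%, with every replicate also reaching it, limit read from the data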
PglD DTNB – inhibitors of Campylobacter jejuni PglD acetyltransferase | purified PglD enzyme, DTNB colorimetric CoA detection | inhibition, % at 12.5 µM | hit rate 0.098% among 360,000 | AID 602405; in the data active means inhibition above about 16%, passing the limit was not always enough
NSD2 inh – blocks human histone methyltransferase NSD2 | inhibition, % at 12.5 µM | hit rate 0.54% among 310,000 | AID 743445 | NSD2 peptide methylation, AlphaScreen, 120 min; in the data active means inhibition above about 50%
Casp6 inh – caspase-6 (human) enzyme inhibition | hit rate 0.53% among 350,000 | inhibition, % at 12.5 µM | purified caspase-6, Z-VEID-R110 cleavage fluorescence | P55212 | AID 686996;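 active means mean inhibition across replicates at least about 35%, with every replicate also reaching that limit, limit read from the data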
F508del corr – correctors of CFTR F508del function in bronchial epithelial cells. CFBE cells, YFP halide quenching; stimulated with forskolin plus potentiator P3; % fluorescence drop versus neutral controls. activity (quench increase), % at 7.58 µM. hit rate 0.36% among 350,000. AID 720511;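 active means mean added fluorescence quench of at least 8% versus neutral control, with both replicates also reaching 8%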;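 further: cells transiently co-express mutant CFTR-F508del with the halide-sensitive YFP; corrector assay measuring rescue of mutant channel to the surface after 24 h compound exposure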
Alpha artifact – AlphaScreen assay artifact in NSD2 counter-screen. shares compounds with NSD2 inh. AlphaScreen artifact counterscreen, preloaded methylated H4 peptide. AC35, µM (doses to about 10 µM). hit rate 9.4% among 1,500. AID 1053174; call rule not given here
Numbers stand for hits; - = inactive; ? = inconclusive; . = no result shown. Rows were chosen to be rich in hits. Some 4.1% of all compounds tested hit in one or more screens of this group.

SMILES	Env fusion inh	ALR H2O2 inh	PglD DTNB	NSD2 inh	Casp6 inh	F508del corr	Alpha artifact
O=C(C1CCOCC1)N1C[C@@H]2[C@H](c3ccccc31)[C@H](CO)N2Cc1ccccc1	.	.	-	.	-	-	.
CCCC(=O)Nc1ccc(C(=O)O)cc1NC(=O)CCC	-	-	-	72	.	.	-
O=C(Oc1ccc2[nH]cc(CCN3C(=O)c4ccccc4C3=O)c2c1)c1ccco1	.	-	.	-	-	-	.
CNCCCCOc1ccccc1-c1ccccc1	-	-	-	64	-	-	-
CC(=O)c1ccc(S(=O)(=O)Nc2cccc(-n3cnnn3)c2)cc1	-	-	-	115	56	-	-
O=[N+]([O-])c1ccc(-[n+]2nc(-c3ccccc3)nn2-c2ccccc2)cc1	-	-	-	81	-	-	0.91µM
COc1ccc(C(=O)Oc2ccc(/C=N/Nc3ccc(Cl)c(C(=O)O)c3)cc2OC)cc1	-	-	-	85	-	-	-
O=C(Cc1ccc(Br)cc1)Nc1ncc([N+](=O)[O-])s1	-	-	-	50	-	-	-
Cc1noc(C)c1S(=O)(=O)N(C)C[C@H]1Oc2ccc(NS(=O)(=O)c3ccc(Cl)cc3)cc2C(=O)N([C@@H](C)CO)C[C@H]1C	-	.	-	.	-	-	.
CNCCOc1ccccc1-c1ccccc1	-	-	-	76	.	.	-
CN(C)/C=C/C(=O)c1ccc(Cl)cc1Cl	-	-	.	-	-	-	.
CC(=O)C1=C(O)C(=O)N(c2ccc(C(=O)O)cc2)C1c1ccc([N+](=O)[O-])cc1 (stereo unspecified)	-	-	-	-	-	-	.
Cc1ccc(NC(=S)N2CCC(NC(=O)c3ccc(F)cc3)CC2)cc1	-	-	-	61	-	-	-
O=C1Nc2ccc(S(=O)(=O)NCc3ccco3)c3cccc1c23	.	-	-	135	.	.	-
Cc1cccc(-n2c(Cn3nc(C)c([N+](=O)[O-])c3C)n[nH]c2=S)c1	.	-	.	125	.	.	-
CCCC(=O)Nc1nc(-c2ccc(OC)cc2)cs1	.	-	-	-	.	.	.
Nc1nc(Nc2ccccc2F)nc(NCCO)c1[N+](=O)[O-]	-	-	-	60	-	-	-
O=C(/C=C/c1ccc(-c2ccccc2)cc1)NCc1cccnc1	-	-	-	62	-	-	-
COc1ccc([C@@H]2[C@@H]3C(=O)N(C(C)(C)C)C(=O)[C@@H]3[C@]3(Cc4ccccc4)C(=O)N(c4cccc(C)c4)C(=O)N23)cc1	-	-	-	.	-	-	.
O=C(O)c1cc(-c2ccco2)nn1-c1ccc(Cl)cc1	-	.	.	60	50	-	-
Cc1cccc2c(N=NC(=O)c3ccc(NS(=O)(=O)c4cccs4)cc3)c(O)[nH]c12	-	-	-	64	-	-	-
CCS(=O)(=O)N1CCCCN2[C@H](CO)[C@H](c3ccc(C4=CCCC4)cc3)[C@H]2C1	.	.	-	.	-	-	.
O=C(O)c1cc(N2C(=O)C=CC2=O)cc(N2C(=O)C=CC2=O)c1	.	.	-	88	61	-	-
CC(C)=NOCC(=O)Nn1c(COc2c(C)cccc2C)nc2ccccc2c1=O	-	-	.	57	-	-	-
Cc1cc2oc(=O)cc(CSc3nc(N)cc(N)n3)c2cc1C(C)C	.	-	.	-	.	.	.
SMILES	Env fusion inh	ALR H2O2 inh	PglD DTNB	NSD2 inh	Casp6 inh	F508del corr	Alpha artifact
C[C@@H]1CCCCO[C@H](CN(C)S(=O)(=O)c2cn(C)cn2)[C@H](C)CN([C@@H](C)CO)C(=O)c2cc(NC(=O)Nc3ccc(F)cc3)ccc2O1	-	.	-	.	-	-	.
COc1ccc(N2CCN(C(=O)CCc3nnc4ccc(N5CCCC5)nn34)CC2)cc1	-	?	-	-	-	-	.
COCCCNCCCCOc1ccccc1-c1ccccc1	-	-	-	-	.	.	.
CCOc1ccc(-c2cn[nH]c2N)cc1	.	-	-	-	-	-	.
O=C(CN(C(=O)c1csnn1)c1ccc(F)c(Cl)c1)NC1CCCCC1	-	-	-	88	-	-	-
C[C@@H]1CN([C@@H](C)CO)C(=O)Cc2cc(NS(=O)(=O)c3ccc(F)cc3)ccc2O[C@@H]1CN(C)S(=O)(=O)c1cn(C)cn1	-	.	-	.	.	-	.
O=C1NC(NS(=O)(=O)c2ccccc2)(C(F)(F)F)C(=O)N1c1cccc(Cl)c1 (stereo unspecified)	-	-	-	96	-	-	-
O=C(NCCN1CCOCC1)NC1(C(F)(F)F)Oc2ccccc2O1	-	.	.	55	.	.	-
NCC[C@@H]1CC[C@@H](NC(=O)C2CCCCC2)[C@@H](CO)O1	-	.	-	.	-	-	.
CCOC(=O)c1sc(NC(=O)COc2ccc3c(c2)OCO3)nc1C	-	-	-	114	-	-	-
Cc1ccccc1-c1ocnc1C(=O)Nc1ccccc1NC(=O)c1ccccn1	-	-	-	74	-	-	-
Cc1ccc(NC(=O)CCC(=O)OCC(F)(F)C(F)F)cc1	-	-	-	121	.	.	-
CC(=O)Nc1ccc2c(c1)C(=O)N(C)[C@H]1CC[C@H](CC(=O)Nc3cccc(F)c3)O[C@@H]1CO2	.	.	.	.	-	-	.
O=[N+]([O-])c1cccc(NC(=S)N2CCOCC2)c1	-	.	.	85	-	-	-
COCCCNC(=O)c1cc(-c2cccnc2)nc2ccccc12	-	-	-	-	-	-	.
O=C1CC(N2CCCCCC2)C(=O)N1c1ccc2c(c1)OCO2 (stereo unspecified)	.	-	-	-	-	-	.
N#CNC(=Nc1cccc(F)c1)SCc1ccccc1	-	-	.	-	-	-	.
O=C(Nc1ccccc1)N[C@@H]1CC[C@@H](CCn2cc(-c3ccccc3F)nn2)O[C@H]1CO	.	.	.	.	-	-	.
CCS(=O)(=O)N[C@@H]1CC[C@H](CC(=O)NCc2ccc(Cl)cc2)O[C@@H]1CO	-	.	-	.	-	-	.
COc1ccc(Nc2oc(COc3ccccc3OC)nc2C#N)cc1	-	-	.	51	-	-	-
Cc1cc(S(=O)(=O)NCc2cccnc2)ccc1F	-	-	-	59	-	-	-
O=c1c2ccc(F)cc2sn1-c1ccccc1	-	.	-	.	-	-	.
Cc1sc2nc[nH]c(=S)c2c1-c1ccccc1	-	-	.	86	-	-	-
CC(C)CC#Cc1ccc2c(c1)O[C@@H](CN(C)C(=O)C1CCCCC1)[C@H](C)CN([C@H](C)CO)S2(=O)=O	-	.	-	.	-	-	.
CCCC(=O)N1CC2(C1)CN(C(=O)Nc1c(C)noc1C)[C@@H](CO)c1c2c2ccc(OC)cc2n1C	.	.	.	.	.	-	.
Cc1cccc(NC(=O)C2CCN(C(=O)NCc3ccccc3)CC2)c1C	-	-	-	66	-	-	-
